# Assay results reported in PubChem BioAssay (EPA / NIEHS).
# Inconclusive results are not listed. Activity calls are given as the source filed them. How the source made its calls: active means hit-call score of the fitted dose curve at least 0.9, where 1 is the maximum; inconclusive means response in the unintended direction; inactive means score below 0.9.
# Experiments:
# [1] = biological target: human Neurokinin, NK2 Receptor, TACR2 (gene 6865) (UniProt P21452); test: NVS_GPCR_hNK2: NovaScreen (NVS) G Protein-Coupled Receptor Assay for human Neurokinin, NK2 Receptor (AID 2283278);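 further: actives reduce bound radioligand signal relative to DMSO baseline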
# Chain of human Neurokinin, NK2 Receptor, TACR2 (gene 6865) (P21452 whole entry, looked up): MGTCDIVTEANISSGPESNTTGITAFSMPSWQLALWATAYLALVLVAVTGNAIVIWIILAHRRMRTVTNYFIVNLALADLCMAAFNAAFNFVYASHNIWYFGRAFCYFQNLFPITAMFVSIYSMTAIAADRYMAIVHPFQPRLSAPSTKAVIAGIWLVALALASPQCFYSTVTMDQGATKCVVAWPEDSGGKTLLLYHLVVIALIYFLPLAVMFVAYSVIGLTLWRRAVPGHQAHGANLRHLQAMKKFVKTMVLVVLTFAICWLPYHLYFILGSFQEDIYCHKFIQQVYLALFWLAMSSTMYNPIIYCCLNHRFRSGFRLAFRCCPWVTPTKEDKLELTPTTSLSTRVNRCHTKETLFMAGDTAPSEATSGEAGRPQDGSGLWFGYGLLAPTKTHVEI
# Procedure, shortened: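 Test chemicals displace a radioligand from receptor prepared from CHO cells in a cell-free format, read after 4 hours by scintillation counting on filters. Screening starts at 25 uM in duplicate, and active chemicals then go to concentration series.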
# [2] = biological target: human Thromboxane A2 Receptor (TXA2), TBXA2R (gene 6915) (UniProt P21731); test: NVS_GPCR_hTXA2: NovaScreen (NVS) G Protein-Coupled Receptor Assay for human Thromboxane A2 Receptor (TXA2) (AID 2283282);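 further: actives reduce bound radioligand signal relative to DMSO baseline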
# Chain of human Thromboxane A2 Receptor (TXA2), TBXA2R (gene 6915) (P21731 whole entry, looked up): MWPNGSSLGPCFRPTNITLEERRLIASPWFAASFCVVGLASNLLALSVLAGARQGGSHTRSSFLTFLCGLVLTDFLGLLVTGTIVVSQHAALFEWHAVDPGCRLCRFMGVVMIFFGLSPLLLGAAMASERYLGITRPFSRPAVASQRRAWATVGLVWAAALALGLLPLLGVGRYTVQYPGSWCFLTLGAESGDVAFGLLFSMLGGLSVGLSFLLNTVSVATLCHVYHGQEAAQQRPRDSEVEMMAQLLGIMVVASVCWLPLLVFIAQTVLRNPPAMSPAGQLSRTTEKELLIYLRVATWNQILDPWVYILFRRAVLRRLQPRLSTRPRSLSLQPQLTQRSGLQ
# Procedure, shortened: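 Biochem binding, human platelets, cell-free; competitive radioligand displacement; 1 h; filter radiodetection. 25 uM duplicate primary, conc. series secondary; DMSO neg. ctrl.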
# [3] = biological target: rat Serotonin, 5-Hydroxytryptamine Receptor 1 (5HT1), Non-Selective Binding, Htr1a (gene 24473) (UniProt P19327); test: NVS_GPCR_r5HT1_NonSelective: NovaScreen (NVS) G Protein-Coupled Receptor Assay for rat Serotonin, 5-Hydroxytryptamine Receptor 1 (5HT1), Non-Selective Binding (AID 2283286)
# Chain of rat Serotonin, 5-Hydroxytryptamine Receptor 1 (5HT1), Non-Selective Binding, Htr1a (gene 24473) (P19327 whole entry, looked up): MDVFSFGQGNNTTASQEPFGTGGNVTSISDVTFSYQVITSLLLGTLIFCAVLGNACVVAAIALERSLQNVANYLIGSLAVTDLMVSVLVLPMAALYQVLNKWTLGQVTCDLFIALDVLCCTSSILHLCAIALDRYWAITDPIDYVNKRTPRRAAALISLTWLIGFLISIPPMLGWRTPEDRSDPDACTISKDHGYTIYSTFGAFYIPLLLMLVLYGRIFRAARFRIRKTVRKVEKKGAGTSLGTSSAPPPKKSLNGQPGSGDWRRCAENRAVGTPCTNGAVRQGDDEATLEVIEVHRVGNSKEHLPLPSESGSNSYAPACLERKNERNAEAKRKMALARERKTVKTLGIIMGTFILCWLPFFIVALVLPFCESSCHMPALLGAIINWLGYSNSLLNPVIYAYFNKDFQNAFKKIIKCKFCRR
# Procedure, shortened: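 Binding of a radioligand to rat cortex membranes is read by filtration and scintillation counting after 1 h. Compounds were screened at 25 uM in duplicate. Actives were then titrated to a top of 50 uM. DMSO is the baseline.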
# [4] = system: 5-hydroxytryptamine receptor 2C (pig); test: NVS_GPCR_p5HT2C: NovaScreen (NVS) G Protein-Coupled Receptor Assay for pig Serotonin, 5-Hydroxytryptamine Receptor 2C (5HT2C) (AID 2283288)
# Procedure, shortened: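 Radioligand displacement on membranes from pig choroid plexus, detected by filter scintillation counting after 1 h. Tested first at a single 25 uM in duplicate, then in concentration-response for actives; DMSO served as baseline.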
# [5] = biological target: human Opioid Receptor Mu (Opiate Mu), OPRM1 (gene 4988) (UniProt P35372); test: NVS_GPCR_hOpiate_mu: NovaScreen (NVS) G Protein-Coupled Receptor Assay for human Opioid Receptor Mu (Opiate Mu) (AID 2283290);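 further: hits lower bound tracer signal versus DMSO meaning displacement of the ligand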
# Chain of human Opioid Receptor Mu (Opiate Mu), OPRM1 (gene 4988) (P35372 whole entry, looked up): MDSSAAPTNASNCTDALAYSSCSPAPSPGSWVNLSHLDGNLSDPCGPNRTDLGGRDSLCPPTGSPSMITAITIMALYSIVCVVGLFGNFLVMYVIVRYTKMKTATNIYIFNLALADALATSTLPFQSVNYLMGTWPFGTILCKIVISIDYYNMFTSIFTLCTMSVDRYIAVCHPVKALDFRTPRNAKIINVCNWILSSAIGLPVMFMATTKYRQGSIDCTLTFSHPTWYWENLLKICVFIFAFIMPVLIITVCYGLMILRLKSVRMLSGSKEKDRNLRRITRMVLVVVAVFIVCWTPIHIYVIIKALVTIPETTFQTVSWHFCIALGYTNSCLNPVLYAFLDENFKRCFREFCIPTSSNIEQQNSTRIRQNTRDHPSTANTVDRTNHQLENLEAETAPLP
# Procedure, shortened: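 Here, radioligand binding to CHO-extracted receptor was measured after 2.5 h using filter-based scintillation detection. Initial single-concentration screening used 25 uM in duplicate with plate controls; confirmed actives went to concentration-response testing.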
# [6] = biological target: rat Serotonin, 5-Hydroxytryptamine Receptor (5HT), Non-Selective Binding, Htr1a (gene 24473) (UniProt P19327); test: NVS_GPCR_r5HT_NonSelective: NovaScreen (NVS) G Protein-Coupled Receptor Assay for rat Serotonin, 5-Hydroxytryptamine Receptor (5HT), Non-Selective Binding (AID 2283295)
# Chain of rat Serotonin, 5-Hydroxytryptamine Receptor (5HT), Non-Selective Binding, Htr1a (gene 24473) (P19327 whole entry, looked up): as the sequence (P19327 whole entry, looked up) above
# Procedure, shortened: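 Rat cortex membrane preparation incubated 1 h with radioligand and test chemical; bound radioactivity counted after filtration. Screening began in duplicate at 25 uM with concentration-series follow-up; fitting relative to DMSO.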
# [7] = biological target: rat Adrenergic, Alpha 1A Receptor (Adra1A), Adra1a (gene 29412) (UniProt P43140); test: NVS_GPCR_rAdra1A: NovaScreen (NVS) G Protein-Coupled Receptor Assay for rat Adrenergic, Alpha 1A Receptor (Adra1A) (AID 2283296)
# Chain of rat Adrenergic, Alpha 1A Receptor (Adra1A), Adra1a (gene 29412) (P43140 whole entry, looked up): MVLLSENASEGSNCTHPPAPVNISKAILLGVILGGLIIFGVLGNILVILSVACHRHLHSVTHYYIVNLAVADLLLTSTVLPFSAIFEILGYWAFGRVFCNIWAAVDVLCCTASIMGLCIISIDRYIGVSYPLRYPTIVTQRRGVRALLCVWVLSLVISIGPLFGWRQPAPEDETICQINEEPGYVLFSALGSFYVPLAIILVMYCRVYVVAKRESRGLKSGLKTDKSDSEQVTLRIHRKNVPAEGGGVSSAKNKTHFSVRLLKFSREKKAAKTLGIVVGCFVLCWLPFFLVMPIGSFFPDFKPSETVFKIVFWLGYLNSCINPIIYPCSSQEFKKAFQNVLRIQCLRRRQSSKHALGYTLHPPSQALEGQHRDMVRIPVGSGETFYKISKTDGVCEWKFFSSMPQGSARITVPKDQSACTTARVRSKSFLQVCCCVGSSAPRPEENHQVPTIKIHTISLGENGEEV
# Procedure, shortened: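 Filter radiodetection after 1 h competitive binding on CEC-pretreated rat cortical membranes. Duplicate single-point screening at 25 uM; active chemicals retested across concentration series.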
# [8] = biological target: rat Adrenergic Receptor, Beta (Adrb), Non-selective Binding, Adrb1 (gene 24925) (UniProt P18090); test: NVS_GPCR_rAdrb_NonSelective: NovaScreen (NVS) G Protein-Coupled Receptor Assay for rat Adrenergic Receptor, Beta (Adrb), Non-selective Binding (AID 2283298)
# Chain of rat Adrenergic Receptor, Beta (Adrb), Non-selective Binding, Adrb1 (gene 24925) (P18090 whole entry, looked up): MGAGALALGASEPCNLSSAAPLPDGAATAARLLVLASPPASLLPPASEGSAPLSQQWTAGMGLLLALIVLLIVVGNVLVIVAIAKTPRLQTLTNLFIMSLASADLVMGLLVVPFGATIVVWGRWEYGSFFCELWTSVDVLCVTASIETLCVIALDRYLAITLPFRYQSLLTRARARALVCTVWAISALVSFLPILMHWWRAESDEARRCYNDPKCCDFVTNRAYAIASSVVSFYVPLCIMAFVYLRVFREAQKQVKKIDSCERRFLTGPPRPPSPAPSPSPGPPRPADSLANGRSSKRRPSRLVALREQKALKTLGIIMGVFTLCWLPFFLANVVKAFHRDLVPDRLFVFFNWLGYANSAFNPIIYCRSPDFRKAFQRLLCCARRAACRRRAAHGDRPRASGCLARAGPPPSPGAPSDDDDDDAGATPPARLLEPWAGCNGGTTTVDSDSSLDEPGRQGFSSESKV
# Procedure, shortened: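 Rat cortical membranes incubated 1 h with beta-adrenergic radioligand and test chemical; bound ligand measured by filtration and scintillation counting. Screen at 25 uM duplicate, then concentration series with 50 uM maximum; loss of signal versus DMSO.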
# [9] = biological target: rat Adrenergic Receptor, Alpha 2 (Adra2), Non-selective Binding, Adra2a (gene 25083) (UniProt P22909); test: NVS_GPCR_rAdra2_NonSelective: NovaScreen (NVS) G Protein-Coupled Receptor Assay for rat Adrenergic Receptor, Alpha 2 (Adra2), Non-selective Binding (AID 2283299)
# Chain of rat Adrenergic Receptor, Alpha 2 (Adra2), Non-selective Binding, Adra2a (gene 25083) (P22909 whole entry, looked up): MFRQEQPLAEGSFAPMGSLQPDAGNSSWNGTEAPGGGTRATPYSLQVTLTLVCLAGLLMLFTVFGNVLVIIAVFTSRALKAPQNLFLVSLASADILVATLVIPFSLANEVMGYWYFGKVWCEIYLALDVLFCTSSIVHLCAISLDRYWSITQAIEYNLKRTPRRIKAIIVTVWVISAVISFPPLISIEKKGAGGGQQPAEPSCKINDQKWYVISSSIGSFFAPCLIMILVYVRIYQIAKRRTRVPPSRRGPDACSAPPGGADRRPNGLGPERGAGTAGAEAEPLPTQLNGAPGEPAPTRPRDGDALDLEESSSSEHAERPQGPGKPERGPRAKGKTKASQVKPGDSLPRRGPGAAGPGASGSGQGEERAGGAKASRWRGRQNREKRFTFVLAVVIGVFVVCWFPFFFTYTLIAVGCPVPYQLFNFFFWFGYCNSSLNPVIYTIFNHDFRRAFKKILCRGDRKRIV
# Procedure, shortened: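 Filter-based scintillation counting of radioligand binding to rat cortical membrane receptors, measured 1.25 hours post-dosing; loss of signal versus DMSO indicates displacement. Initial single-concentration duplicate at 25 uM, then concentration series.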
# [10] = biological target: guinea pig Serotonin, 5-Hydroxytryptamine Receptor 4 (5HT4), HTR4 (gene 100135548) (UniProt O70528); test: NVS_GPCR_g5HT4: NovaScreen (NVS) G Protein-Coupled Receptor Assay for guinea pig Serotonin, 5-Hydroxytryptamine Receptor 4 (5HT4) (AID 2283294)
# Chain of guinea pig Serotonin, 5-Hydroxytryptamine Receptor 4 (5HT4), HTR4 (gene 100135548) (O70528 whole entry, looked up): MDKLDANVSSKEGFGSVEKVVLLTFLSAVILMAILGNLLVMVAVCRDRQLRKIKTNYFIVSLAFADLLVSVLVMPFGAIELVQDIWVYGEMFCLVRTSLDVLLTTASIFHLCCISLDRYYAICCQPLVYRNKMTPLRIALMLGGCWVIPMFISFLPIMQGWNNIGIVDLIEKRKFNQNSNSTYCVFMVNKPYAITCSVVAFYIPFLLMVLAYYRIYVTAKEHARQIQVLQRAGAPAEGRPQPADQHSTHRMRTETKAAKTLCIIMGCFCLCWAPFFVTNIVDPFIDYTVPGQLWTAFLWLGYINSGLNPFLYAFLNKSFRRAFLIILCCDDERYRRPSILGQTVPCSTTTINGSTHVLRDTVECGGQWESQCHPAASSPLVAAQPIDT
# Procedure, shortened: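 Compounds first screened in duplicate at 25 uM, actives followed up in concentration series. Binding measured as displacement of specific radioligand from guinea pig striatal membranes, 1 h, filter-based scintillation read-out versus DMSO baseline.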
# [11] = biological target: human Orphanin, Opioid Related Nociceptin Receptor 1 (ORL1), OPRL1 (gene 4987) (UniProt P41146); test: NVS_GPCR_hORL1: NovaScreen (NVS) G Protein-Coupled Receptor Assay for human Orphanin, Opioid Related Nociceptin Receptor 1 (ORL1) (AID 2283283)
# Chain of human Orphanin, Opioid Related Nociceptin Receptor 1 (ORL1), OPRL1 (gene 4987) (P41146 whole entry, looked up): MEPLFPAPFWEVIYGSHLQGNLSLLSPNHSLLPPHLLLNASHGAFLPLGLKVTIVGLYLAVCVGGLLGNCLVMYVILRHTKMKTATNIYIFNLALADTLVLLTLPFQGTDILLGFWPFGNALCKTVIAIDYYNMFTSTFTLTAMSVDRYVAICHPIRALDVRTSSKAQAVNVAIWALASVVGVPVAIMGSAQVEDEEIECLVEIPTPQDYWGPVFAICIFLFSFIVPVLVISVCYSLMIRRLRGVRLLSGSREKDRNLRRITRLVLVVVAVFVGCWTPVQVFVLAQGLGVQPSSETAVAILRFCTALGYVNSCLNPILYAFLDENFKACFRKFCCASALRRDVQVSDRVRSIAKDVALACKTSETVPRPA
# Procedure, shortened: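 Cell-free binding using HEK293-derived receptor protein: radioligand displacement measured by filter scintillation 1 hour after dosing. Primary testing at 25 uM in duplicate, followed by singleton concentration series up to 50 uM; DMSO served as negative control.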
# [12] = biological target: rat Adrenergic, Alpha 1, Non-selective Receptor (Adra1), Adra1a (gene 29412) (UniProt P43140); test: NVS_GPCR_rAdra1_NonSelective: NovaScreen (NVS) G Protein-Coupled Receptor Assay for rat Adrenergic, Alpha 1, Non-selective Receptor (Adra1) (AID 2283289)
# Chain of rat Adrenergic, Alpha 1, Non-selective Receptor (Adra1), Adra1a (gene 29412) (P43140 whole entry, looked up): as the sequence (P43140 whole entry, looked up) above
# Procedure, shortened: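 Chemicals first screened in duplicate at 25 uM, then actives tested in concentration series up to 50 uM. Binding measured as displacement of radioligand from rat forebrain membrane receptors, 1 h, filtration with scintillation readout; DMSO baseline.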
# [13] = system: rabbit Platelet Activating Factor Receptor (PAF), gene 100354046; test: NVS_GPCR_rabPAF: NovaScreen (NVS) G Protein-Coupled Receptor Assay for rabbit Platelet Activating Factor Receptor (PAF) (AID 2283287)
# Procedure, shortened: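 Rabbit platelet membrane preparation; radioligand displacement read by filter-based scintillation counting 1 h after dosing, loss of signal versus DMSO. Primary screen in duplicate at 25 uM, actives followed up in concentration series.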
smiles,measurement,setting,value
CCn1nc(C)c2c1C(=O)NCC(c1ccc(O)cc1)=N2,outcome,[1],inactive
same,AC50,[2],14.4 µM (active)
same,outcome,[3],inactive
same,outcome,[4],inactive
same,outcome,[5],inactive
same,outcome,[6],inactive
same,outcome,[7],inactive
same,outcome,[8],inactive
same,outcome,[9],inactive
O=C(O)c1cccc(C[C@@H]2COc3ccc(OCc4nc5cc(F)ccc5s4)cc3[C@@H]2O)c1,outcome,[10],inactive
OCCOCCOCCO,outcome,[11],inactive
same,outcome,[8],inactive
C=CN1CCCC1=O,outcome,[5],inactive
O=S(=O)(O)c1ccc(N=Nc2c(O)ccc3cc(S(=O)(=O)O)ccc23)cc1,AC50,[3],12.4 µM (active)
same,outcome,[12],inactive
same,AC50,[10],35.6 µM (active)
COc1cc2c(c(OC)c1OC)-c1ccc(OC)c(=O)cc1[C@@H](NC(C)=O)CC2,AC50,[13],17.1 µM (active)
CCCOc1ccc(S(=O)(=O)N2CCN(CC)CC2)cc1-c1nc2c(CC)n(Cc3ccccn3)nc2c(=O)[nH]1,AC50,[13],6.42 µM (active)
same,AC50,[12],0.402 µM (active)
CC[C@H](C)C(=O)O[C@H]1C[C@H](O)C=C2C=C[C@H](C)[C@H](CC[C@@H](O)C[C@@H](O)CC(=O)O)[C@H]21,outcome,[2],inactive
NNC(=O)c1ccncc1,AC50,[1],2.18 µM (active)
COCc1nnc(-c2ccc[n+]([O-])c2)n1-c1c(Cl)c(Cl)cc2[nH]c(=O)c(=O)[nH]c12,outcome,[4],inactive
c1ccc2cc3ccccc3cc2c1,outcome,[5],inactive
C[C@@H](Oc1ccc(CNC(=O)c2cccnc2Oc2ccc3c(c2)OCO3)c(F)c1)C(=O)O,outcome,[10],inactive
Cc1ccc(S(=O)(=O)NC(=O)NN2CCCCCC2)cc1,outcome,[10],inactive
